According to PubChem BioAssay (NCATS):
“And” between values parts separate entries of the source, which are not always exact repeats. Identical values can stand only once. Records with an inconclusive call do not appear. Entries that show only a call come without a potency. A number with no mark means an inactive call. The source made the active and inactive calls. Calls follow the shape of the dose curve; as a rule, active = well fitted curve in the direction sought with a large enough effect; inconclusive = small, poorly fitted or top-dose-only effect, or another doubt; inactive = no such curve, though single readings can be large; an effect the other way counts as inactive or inconclusive. *1 amine or outer side, *2 acyl side, *3 side chain or, on linkers, in order; H or OH if unused. Where a SMILES comes first, the peptide text is derived from it. Bridges are numbered along the chain shown (N, C = ends). [ ]: non-standard residue; d: D form. The star is where a group is joined. ξ: configuration not given here. ΔAla(3-NHCONH2) = NC(=O)NC=C(N)C(=O)O; X2 = NC1=NCCC(C(N[*:1])C(=O)[*:2])N1; ξβ3hOrn = NCCCC(N)CC(=O)*; Dap = NC[CH](N)C(=O)O

Assays:
[1] = biological target: Cytochrome P450 3A7 (Homo sapiens) (UniProt P24462); experiment: Cytochrome P450 family 3 subfamily A member 7 (CYP3A7) small molecule antagonists: luciferase biochemical qHTS assay (AID 1963596); conditions: P450-Glo CYP3A7 enzyme luminescence, 1 h; series mostly up to 57.4 µM; also: nearly all actives have a fitted effect of over 40% in size
In short: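 P450-Glo luminescent assay: CYP3A7 enzyme converts a proluciferin substrate to luciferin, detected by luciferase reagent; light proportional to activity. Compounds in DMSO preincubated 10 min with enzyme-substrate mix at room temperature, then NADPH regeneration added for 1 h.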

[2] = Viability qHTS for spleen associated tyrosine kinase inhibitor (SYKi) naive MV4-11 cells (AID 1963823); conditions: MV4-11 AML viability, CellTiter-Glo luminescence, 72 h; series mostly up to 45 µM; also: nearly all actives have a fitted effect of over 40% in size; also: potency is read from the fitted curve at half-maximal effect
In short: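 CellTiter-Glo luminescence, 10 min room-temperature incubation, gave viability. Cells: naive MV4-11 (500/well), treated 72 hr at 37 C, 5% CO2.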

[3] = Viability qHTS for spleen associated tyrosine kinase inhibitor (SYKi) drug resistant MV4-11 cells (AID 1963824); conditions: SYKi-resistant MV4-11 viability, CellTiter-Glo, 72 h; series mostly up to 45 µM; also: nearly all actives have a fitted effect of over 35% in size; also: potency is read from the fitted curve at half-maximal effect
In short: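 CellTiter-Glo luminescence, read 10 min after reagent addition, reports viability after a 72 hr compound exposure. Cells are an MV4-11 line made resistant to SYK inhibition, seeded at 500 per well onto compound-containing plates.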

[4] = Cellular viability qHTS for adrenocortical cancer (ACC) cell line SW-13 (AID 1963989); conditions: SW-13 ACC cells viability, CellTiter-Glo, 48 h; activity (max response): stronger effect = lower value; also: nearly all actives have a fitted effect of over 65% in size; also: potency is read from the fitted curve at half-maximal effect;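 as to activity (max response): cells grown in serum-free medium with ITS supplement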
In short: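 Viability was read as CellTiter-Glo luminescence after 48 h compound treatment (up to 46 uM final) of SW-13 cells grown serum-free; titration curves were fit with a four-parameter logistic model to give IC50 and efficacy.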

[5] = Cellular viability qHTS for adrenocortical cancer (ACC) cell line NCI-H295R (AID 1963990); conditions: CellTiter-Glo ATP luminescence, 48 h; series mostly up to 46.1 µM; also: nearly all actives have a fitted effect of over 60% in size; also: potency is read from the fitted curve at half-maximal effect
In short: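 CellTiter-Glo ATP luminescence, read 48 h after compound addition, measured viability of NCI-H295R adrenocortical cells grown serum-free with ITS. Final concentrations spanned up to 46 uM. Data normalized to DMSO and doxorubicin, fitted for IC50 and maximal response.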

Cytochrome P450 3A7 (Homo sapiens), sequence (P24462 whole entry, looked up): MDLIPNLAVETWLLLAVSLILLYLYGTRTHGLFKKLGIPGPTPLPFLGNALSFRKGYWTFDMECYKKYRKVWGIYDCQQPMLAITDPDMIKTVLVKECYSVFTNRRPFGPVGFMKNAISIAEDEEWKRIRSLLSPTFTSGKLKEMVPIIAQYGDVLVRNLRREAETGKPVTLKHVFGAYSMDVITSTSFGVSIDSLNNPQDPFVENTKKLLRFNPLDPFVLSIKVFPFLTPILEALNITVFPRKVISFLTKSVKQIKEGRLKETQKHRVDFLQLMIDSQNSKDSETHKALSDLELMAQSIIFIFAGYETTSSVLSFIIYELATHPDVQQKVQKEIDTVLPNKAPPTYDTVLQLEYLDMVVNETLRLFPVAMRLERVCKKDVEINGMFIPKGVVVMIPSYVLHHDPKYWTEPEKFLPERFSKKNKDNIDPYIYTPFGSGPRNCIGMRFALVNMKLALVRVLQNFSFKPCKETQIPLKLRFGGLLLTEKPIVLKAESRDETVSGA

Row | SMILES | Potency [1] | Potency [2] | Potency [3] | activity (max response) [4] | Potency [5] | activity change, negative = inhibition [1] | viability (% of control) [2] | viability, % of control [3] | activity change, negative = viability loss [5] | Potency [4]
1 | CCCN(CCC)C(=O)C(CCC(=O)O)NC(=O)c1ccccc1 (stereo not given) | inactive | inactive | inactive | 0.293% and -17.2% | inactive |  |  |  |  | 
2 | Oc1ccccc1-c1nnco1 | inactive | inactive | inactive | 12.7% | inactive |  |  |  |  | 
3 | CC[C@H]1OC(=O)[C@H](C)[C@@H](O[C@H]2C[C@@](C)(OC)[C@@H](O)[C@H](C)O2)[C@H](C)[C@@H](O[C@@H]2O[C@H](C)C[C@H](N(C)C)[C@H]2O)[C@](C)(O)C[C@@H](C)CN(C)[C@H](C)[C@@H](O)[C@]1(C)O | inactive | inactive | inactive | -23.1% | inactive |  |  |  |  | 
4 | CC(=O)Nc1ncc([N+](=O)[O-])s1 | inactive | inactive | inactive | 10.5% | inactive |  |  |  |  | 
5 | O=S(=O)(O)NC1CCCCC1 | inactive | inactive | inactive | 6.85% | inactive |  |  |  |  | 
6 | N=C(N)N1CCc2ccccc2C1 |  |  |  | -5.8% |  | 2.18% [at 4.83 µM] | 81.1% [at 4.97 µM] | 96.6% [at 4.97 µM] | -6.61% [at 3.81 µM] | 
7 | NCCCC(N)CC(=O)NCC1NC(=O)C(CO)NC(=O)C(N)CNC(=O)C(C2CCN=C(N)N2)NC(=O)C(=CNC(N)=O)NC1=O (stereo not drawn) (H-[Dap]S[Dap](ξβ3hOrn)[ΔAla(3-NHCONH2)][X2]; lactam 1-C; configuration not given here) |  |  |  | -2.59% |  | 0.114% [at 0.91 µM] | 84.9% [at 0.588 µM] | 101% [at 0.588 µM] | 3.92% [at 0.587 µM] | 
8 | COc1cc2c(NC3CCN(CC4CCCCC4)CC3)nc(N3CCCN(C(C)C)CC3)nc2cc1OCCCN1CCCCC1 | inactive | 2.59 µM (active) | 3.66 µM (active) |  | 22.4 µM (active) |  |  |  |  | 7.08 µM (active)
9 | O=C1c2ccccc2C(=O)C1c1ccccc1 | inactive | inactive | inactive | 5.96% | inactive |  |  |  |  | 
10 | CCOC(=O)c1cccnc1 | inactive | inactive | inactive | 14.3% | inactive |  |  |  |  | 
11 | CN1CCN(C(c2ccccc2)c2ccccc2)CC1 | inactive | inactive | inactive | -4.21% | inactive |  |  |  |  | 
12 | CO[C@]1(NC(=O)CSC(F)F)C(=O)N2C(C(=O)O)=C(CSc3nnnn3CCO)CO[C@H]21 | inactive | inactive | 5.8 µM (active) | -9.56% | inactive |  |  |  |  | 
13 | O=C(N[C@H]1CCC[C@H](CO)C1)C1CCN(c2nc3cc(Cl)c(-c4ccc(Cl)cc4)cc3o2)CC1 | inactive | 16.6 µM (active) | 16.6 µM (active) | -10.9% | 12.6 µM (active) |  |  |  |  | 
14 | C[C@H]1COc2c(C3(N)CC3)c(F)cc3c(=O)c(C(=O)O)cn1c23 | inactive | inactive | inactive | -1.24% | inactive |  |  |  |  | 
15 | C=CC(=O)Nc1cccc(Nc2nc(Nc3ccc(N4CCN(C(C)=O)CC4)cc3OC)ncc2C(F)(F)F)c1 | inactive | 1.64 µM (active) and 1.05 µM (active) | 1.84 µM (active) and 1.86 µM (active) |  | 3.55 µM (active) |  |  |  |  | 2.24 µM (active)
16 | NC(=O)c1ncn([C@@H]2O[C@H](CO)[C@@H](O)[C@H]2O)c1N | inactive | inactive | inactive | 3.4% and 2.54% | inactive |  |  |  |  | 
17 | CCN(CC)C(=O)Nc1ccc(OCC(O)CNC(C)(C)C)c(C(C)=O)c1 (stereo not given) | inactive | inactive | inactive | 12% | inactive |  |  |  |  | 
18 | O[C@@H]1CO[C@H]2[C@@H]1OC[C@@H]2O | inactive | inactive | inactive | -0.327% | inactive |  |  |  |  | 
19 | CN1[C@@H]2CC[C@H]1CC(OC(=O)C(O)c1ccccc1)C2 (stereo not given in full) | inactive | inactive | inactive | 7.83% | inactive |  |  |  |  | 
20 | Nc1ccc(C(=O)O)cc1 | inactive | inactive | inactive | 6.83% | inactive |  |  |  |  | 
21 | CC(O)COc1ccccc1 (stereo not given) | inactive | inactive | inactive | 5.91% | inactive |  |  |  |  | 
22 | CN(C(=O)C(Cl)Cl)c1ccc(OC(=O)c2ccco2)cc1 | inactive | inactive | inactive | -5.24% | inactive |  |  |  |  | 
23 | CCCCNc1ncc(-c2ccc(CN3CCOCC3)cn2)c(NC2CCC(O)CC2)n1 (stereo not given) | inactive | 31.7 nM (active) and 57.4 nM (active) | 0.091 µM (active) | -11.9% | inactive |  |  |  |  | 
24 | Oc1ccc(Cl)c2cccnc12 | inactive | inactive | inactive | 4.85% | inactive |  |  |  |  | 
25 | Cc1c(F)c(N2CCNC(C)C2)cc2c1c(=O)c(C(=O)O)cn2C1CC1 (stereo not given) | inactive | inactive | inactive | -0.964% | inactive |  |  |  |  | 
26 | CC[N+](C)(C)c1cccc(O)c1 | inactive | inactive | inactive | 8.29% | inactive |  |  |  |  | 
27 | CCCCS(=O)(=O)N[C@@H](Cc1ccc(OCCCCC2CCNCC2)cc1)C(=O)O | inactive | inactive | inactive | 11.9% | inactive |  |  |  |  | 
28 | CCN1CCCC1CN (stereo not given) | inactive | inactive | inactive | -2.8% | inactive |  |  |  |  | 
29 | CCOC(=O)OC(C)OC1=C(C(=O)Nc2ccccn2)N(C)S(=O)(=O)c2ccccc21 (stereo not given) | inactive | inactive | inactive | 1.88% | inactive |  |  |  |  | 
